Experimental data as given in PubChem BioAssay.
Active and inactive are the calls of the source.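 The calls were made as follows: active = viability increase at or above a cutoff of the median across tested compounds plus 3 SD (cut at about 8.5% in these data, passing the limit was not always enough); inconclusive = some gains above the cutoff, reason not given; inactive = the rest.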

assay: doxorubicin toxicity protection in MRP-1 cells – H69AR cells, CellTiter-Glo, duplicate, MRP-1 activator project, pilot screen (AID 807); details: H69AR viability with doxorubicin, CellTiter-Glo luminescence; at 10 µM; hits give high values;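 also: compound pretreatment 18-22 h then 72 h combined with doxorubicin; 0% = doxorubicin alone and 100% = vehicle without doxorubicin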

Row | SMILES | viability increase
1 | O=C(c1ccc2nc(N3CCCCC3)sc2c1)N1CCN(c2ccccn2)CC1 | 0.27% (inactive)
2 | CC(C)CCNC(=O)Cn1c(NCCC(C)C)nc2c1c(=O)n(C)c(=O)n2C | -1.31% (inactive)
3 | CC(=O)NC(C)c1nc2ccccc2n1C(C)C (centres undefined) | -2.65% (inactive)
4 | NC(=O)CSc1cn(CCNC(=O)c2cccs2)c2ccccc12 | -0.44% (inactive)
5 | Cc1cccc(C2CC(c3ccc(Cl)cc3)Nc3nc(N)nn32)c1 (centres undefined) | 4.33% (inactive)
6 | CCOC(=O)CN1CC23C=CC(O2)C(C(=O)Nc2ccc(C(C)=O)cc2)C3C1=O (centres undefined) | -1.78% (inactive)
7 | CCCSc1nnc(N2C(=O)CC(c3ccsc3)C3=C2CCCC3=O)s1 (centres undefined) | -0.83% (inactive)
8 | O=C(CN1CCN(Cc2ccc(F)cc2Cl)C1=O)NCCCN1CCOCC1 | -0.41% (inactive)
9 | CN(C)CCCN1C(=O)CSC1c1ccccc1 (centres undefined) | -0.9% (inactive)
10 | COC(=O)Cn1c(=O)c2c(nc3n2CC(C)CN3c2ccc(C)c(C)c2)n(C)c1=O (centres undefined) | -0.75% (inactive)
11 | CCCSC1=C(C#N)C(c2cc(OC)ccc2OC)CC(=O)N1 (centres undefined) | -0.44% (inactive)
12 | O=C(Nc1ccc(CN2CCOCC2)cc1)c1cc2ccccn2n1 | 2.39% (inactive)
13 | CCN(CC)CCn1c(=N)n(CCO)c2ccccc21 | -0.4% (inactive)
14 | CCN(CCCNS(=O)(=O)c1ccc2c(c1)oc(=O)n2C)c1cccc(C)c1 | -3.21% (inactive)
15 | COc1ccc(OC)c(C2=NOC(C(=O)Nc3c(C)n(C)n(-c4ccccc4)c3=O)C2)c1 (centres undefined) | -0.56% (inactive)
16 | O=C(Cn1cc2c(n1)CCCCC2)N1CCc2ccccc2C1 | 1.54% (inactive)
17 | Cn1c(=O)c2c(nc(SCCCC#N)n2Cc2c(F)cccc2Cl)n(C)c1=O | -4.16% (inactive)
18 | CCN1CCN(Cc2ccc(NC(=O)Nc3ccccc3)cc2)CC1 | 0.37% (inactive)
19 | CCOC(=O)N1CCN(Cc2nc3c(c(=O)n(C)c(=O)n3C)n2Cc2ccccc2)CC1 | -4.1% (inactive)
20 | COCCCNC(=O)Cn1cc2c(n1)CCC(C)C2 (centres undefined) | 0.05% (inactive)

Row | SMILES | viability increase
21 | C=CCc1ccccc1OCCCCN1CCCC1 | -7.03% (inactive)
22 | COc1ccc(OCC(=O)N2CC3(C)CC2CC(C)(C)C3)cc1 (centres undefined) | 0.69% (inactive)
23 | O=C1c2ccccc2C(Nc2ccc(-c3nc4ccccc4[nH]3)cc2)N1Cc1ccco1 (centres undefined) | -5.99% (inactive)
24 | CCCNc1nc(N2CCOCC2)nc(N2CCOCC2)n1 | -0.12% (inactive)
25 | COCCn1c(SCC(=O)Nc2ccc3c(c2)OCCO3)nc2c(c1=O)SC(C)C2 (centres undefined) | -1.19% (inactive)
26 | COc1ccc(NC(=O)C2CCCN2S(=O)(=O)c2cccc3cccnc23)c(OC)c1 (centres undefined) | -2.76% (inactive)
27 | CCOC(=O)Cn1ncc(-c2ccccc2)c1N | 0.83% (inactive)
28 | O=C(O)C1CC(=O)N(CCOc2ccccc2)C1 (centres undefined) | 0.57% (inactive)
29 | Cc1ccc(-n2c3c(cc(C(=O)NCCCN4CCOCC4)c2=O)C(=O)CC(C)(C)C3)cc1 | -1.54% (inactive)
30 | CCOC(=O)C1CCN(Cc2ccc(OC)c(C)c2OC)CC1 | -4.57% (inactive)
31 | COc1ccc(C(C)N2CC34C=CC(O3)C(C(=O)OCC(C)C)C4C2=O)cc1 (centres undefined) | -2.51% (inactive)
32 | Cc1c(NC(=O)C2CCCCN2S(=O)(=O)c2ccc(Cl)cc2)c(=O)n(-c2ccccc2)n1C (centres undefined) | -1.13% (inactive)
33 | CC(C)(NC(=O)N1CCCC1)c1cccc(C(C)(C)NC(=O)N2CCCC2)c1 | -0.99% (inactive)
34 | CC(C)NC(=O)c1ccc2c(c1)nnn2C | 0.39% (inactive)
35 | Cc1ccc(C(=O)CC2(O)C(=O)N(C)c3ccc(Br)cc32)c(C)c1 (centres undefined) | -4.61% (inactive)
36 | Cc1ccc(NC(=O)CN(c2ccc3c(c2)OCO3)S(=O)(=O)c2c(C)n[nH]c2C)cc1 | 2.09% (inactive)
37 | COc1ccc(N2CCN(Cc3nc4c(c(=O)n(C)c(=O)n4C)n3Cc3ccccc3C)CC2)cc1 | -4.52% (inactive)
38 | CN(C(=O)c1ccco1)c1nnc(C23CC4CC(CC(C4)C2)C3)s1 | -7.07% (inactive)
39 | CCCC(=O)C1=C(N(C)c2ccccc2)CC(C)(C)C(C(=O)OC)C1=O (centres undefined) | -3.32% (inactive)
